Compounds without any hit were thinned out: in the full panel of roughly 83,000, 20% have a hit.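 Activity criterion: percent growth below 10, measured after cells in 96-well plates were exposed to a single compound concentration for 48 hours.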 Activity calls are given as the source filed them.
How the values were obtained:
Assay in all cases: NCI-60 one-dose screen, 48 h (100 = growth as untreated, 0 = no growth, -100 = all killed)
Conditions in all cases: 10 µM unless noted
RPMI-8226 leukemia = tested on: RPMI-8226 leukemia
OVCAR-8 ovarian = tested on: OVCAR-8 ovarian
OVCAR-5 ovarian = tested on: OVCAR-5 ovarian
OVCAR-4 ovarian = tested on: OVCAR-4 ovarian
SK-OV-3 ovarian = tested on: SK-OV-3 ovarian
IGROV1 ovarian = tested on: IGROV1 ovarian
OVCAR-3 ovarian = tested on: OVCAR-3 ovarian
HS 578T breast = tested on: HS 578T breast
NCI/ADR-RES ovarian = tested on: NCI/ADR-RES ovarian
T-47D breast = tested on: T-47D breast

Measured: growth

C[C@@H](Nc1c(C#N)cnc2ccc(-c3cnc(N)nc3)cc12)c1ccccc1
inactive: OVCAR-8 ovarian 17.1% | OVCAR-5 ovarian 20.9% | NCI/ADR-RES ovarian 22.5%
active: RPMI-8226 leukemia -26.9% | OVCAR-4 ovarian 4.34% | SK-OV-3 ovarian -2.04% | IGROV1 ovarian -32.6% | OVCAR-3 ovarian 9.52% | HS 578T breast -13.6% | T-47D breast 3.05%

NC(=O)c1cc(-c2ccc3ncnc(N4CCc5cc(F)c(Cl)cc54)c3c2)cnc1N
active: RPMI-8226 leukemia -8.02% | IGROV1 ovarian -41.2% | OVCAR-3 ovarian 1.86% | HS 578T breast -7.69% | T-47D breast 0.0054%
inactive: OVCAR-8 ovarian 32.8% | OVCAR-5 ovarian 36.5% | OVCAR-4 ovarian 10.4% | SK-OV-3 ovarian 35.9% | NCI/ADR-RES ovarian 60.2%

Cc1sc2nc(NCc3ccccc3Cl)[nH]c(=O)c2c1C
inactive: RPMI-8226 leukemia 82.8% | OVCAR-8 ovarian 88.1% | OVCAR-5 ovarian 102% | OVCAR-4 ovarian 101% | SK-OV-3 ovarian 114% | IGROV1 ovarian 90.6% | OVCAR-3 ovarian 123% | HS 578T breast 99% | NCI/ADR-RES ovarian 104% | T-47D breast 94.6%

COc1cc(/C=C/C(=O)c2ccc(C(F)(F)F)cc2)ccc1Oc1nc(NCCO)nc(N2CCOCC2)n1
inactive: OVCAR-8 ovarian 95.9% | OVCAR-5 ovarian 101% | OVCAR-4 ovarian 96% | SK-OV-3 ovarian 101% | IGROV1 ovarian 92.5% | OVCAR-3 ovarian 109% | HS 578T breast 82% | NCI/ADR-RES ovarian 96.7% | T-47D breast 83.5%
active: RPMI-8226 leukemia -16.1%

Cc1ccc(-c2nc(C(Cl)Cl)nc3cc(-c4ccccc4)nn23)cc1
active: RPMI-8226 leukemia 6.1% | OVCAR-5 ovarian -8.77% | OVCAR-4 ovarian -24% | SK-OV-3 ovarian -32.4% | OVCAR-3 ovarian -42.7% | HS 578T breast 1.87%
inactive: OVCAR-8 ovarian 10.3% | IGROV1 ovarian 29.3% | NCI/ADR-RES ovarian 13.5% | T-47D breast 51%

O=C(N/N=C/c1ccc(Cl)s1)c1[nH]c2ccc(Br)cc2c1-c1ccccc1
inactive: OVCAR-5 ovarian 52.9% | OVCAR-4 ovarian 69.5% | SK-OV-3 ovarian 29.6% | IGROV1 ovarian 19.5% | OVCAR-3 ovarian 20.8% | HS 578T breast 27% | NCI/ADR-RES ovarian 17.2% | T-47D breast 64.7%
active: RPMI-8226 leukemia 5.6% | OVCAR-8 ovarian 2.09%

Nc1ncc(-c2ccc3ncnc(N4CCc5cc(F)c(Cl)cc54)c3c2)cc1CO
inactive: OVCAR-8 ovarian 12.5% | OVCAR-5 ovarian 19.9%
active: RPMI-8226 leukemia -25.4% | OVCAR-4 ovarian 8.51% | SK-OV-3 ovarian -18.4% | IGROV1 ovarian -54.7% | OVCAR-3 ovarian -19.8% | HS 578T breast -18% | NCI/ADR-RES ovarian 9.17% | T-47D breast 0.798%

Cc1cccc2sc(/N=C(\N)C(Cl)(Cl)Cl)nc12
inactive: RPMI-8226 leukemia 105% | OVCAR-8 ovarian 102% | OVCAR-5 ovarian 119% | OVCAR-4 ovarian 97.4% | SK-OV-3 ovarian 101% | IGROV1 ovarian 98.3% | OVCAR-3 ovarian 115% | HS 578T breast 97.1% | NCI/ADR-RES ovarian 108% | T-47D breast 74.8%

COc1cc(OC)c(C2SCC(=O)N2Nc2ncnc3ccccc23)cc1OC (stereo not given)
inactive: RPMI-8226 leukemia 115% | OVCAR-8 ovarian 106% | OVCAR-5 ovarian 109% | OVCAR-4 ovarian 103% | SK-OV-3 ovarian 127% | IGROV1 ovarian 106% | OVCAR-3 ovarian 119% | HS 578T breast 112% | NCI/ADR-RES ovarian 104% | T-47D breast 106%

COc1ccc(-c2nn3c(-c4ccccc4F)nnc3s2)cc1
inactive: RPMI-8226 leukemia 58% | OVCAR-8 ovarian 68.3% | OVCAR-5 ovarian 81.2% | OVCAR-4 ovarian 82% | SK-OV-3 ovarian 84% | IGROV1 ovarian 57.3% | OVCAR-3 ovarian 49.6% | HS 578T breast 74.2% | NCI/ADR-RES ovarian 21.3% | T-47D breast 46%

CN1CCN(Cc2ccc(NC(=O)c3cncc(C#Cc4cnc5[nH]ncc5c4)c3)cc2C(F)(F)F)CC1
inactive: RPMI-8226 leukemia 31.2% | OVCAR-8 ovarian 41.3% | OVCAR-5 ovarian 41.6% | OVCAR-4 ovarian 54.5% | OVCAR-3 ovarian 51.9% | HS 578T breast 20.1% | NCI/ADR-RES ovarian 75.8% | T-47D breast 40.7%
active: SK-OV-3 ovarian 2.28% | IGROV1 ovarian 7.92%

N#Cc1nc(-c2ccccc2)oc1S(=O)(=O)N1CCN(CCc2ccccn2)CC1
active: T-47D breast -24.2%
inactive: RPMI-8226 leukemia 36.1% | OVCAR-8 ovarian 84.9% | OVCAR-5 ovarian 86.3% | OVCAR-4 ovarian 89.7% | SK-OV-3 ovarian 137% | IGROV1 ovarian 10% | OVCAR-3 ovarian 31.2% | HS 578T breast 106% | NCI/ADR-RES ovarian 99.2%

O=c1[nH]c2ccccc2cc1CSc1ccccc1Nc1nccc(-c2ccc(C(F)(F)F)cc2)n1
inactive: RPMI-8226 leukemia 62.6% | OVCAR-8 ovarian 38.1% | OVCAR-5 ovarian 103% | OVCAR-4 ovarian 48.7% | SK-OV-3 ovarian 117% | IGROV1 ovarian 67.8% | OVCAR-3 ovarian 69.8% | HS 578T breast 68.3% | NCI/ADR-RES ovarian 63.2% | T-47D breast 66.7%

COc1cc(/C=C/C(=O)c2ccc(C)cc2)ccc1Oc1nc(NCCO)nc(N2CCOCC2)n1
active: RPMI-8226 leukemia -18.3%
inactive: OVCAR-8 ovarian 76.1% | OVCAR-5 ovarian 83.6% | OVCAR-4 ovarian 80.6% | SK-OV-3 ovarian 95.9% | IGROV1 ovarian 53.9% | OVCAR-3 ovarian 75.1% | HS 578T breast 79.9% | NCI/ADR-RES ovarian 54.1% | T-47D breast 92.4%

Cc1nc(-c2cc3ccccc3oc2=O)ccc1C(=O)/C=C/c1ccc(Cl)c(Cl)c1
inactive: RPMI-8226 leukemia 101% | OVCAR-8 ovarian 99.5% | OVCAR-5 ovarian 113% | OVCAR-4 ovarian 107% | SK-OV-3 ovarian 127% | IGROV1 ovarian 104% | OVCAR-3 ovarian 111% | HS 578T breast 90.7% | NCI/ADR-RES ovarian 105% | T-47D breast 104%

OC1CCc2c(-c3ccc4ncnc(N5CCc6cc(F)c(Cl)cc65)c4c3)cncc21 (stereo not given)
active: IGROV1 ovarian -13.2% | T-47D breast 7.03%
inactive: RPMI-8226 leukemia 15.9% | OVCAR-8 ovarian 52.9% | OVCAR-5 ovarian 46.6% | OVCAR-4 ovarian 56.1% | SK-OV-3 ovarian 58.1% | OVCAR-3 ovarian 37.6% | HS 578T breast 27.8% | NCI/ADR-RES ovarian 51.1%

N/C(=N\c1nc2c(Br)cccc2s1)C(Br)Br
active: RPMI-8226 leukemia -16.5% | OVCAR-8 ovarian -18% | OVCAR-5 ovarian 8.49% | IGROV1 ovarian -67.6% | OVCAR-3 ovarian -27.4% | HS 578T breast 6.83% | NCI/ADR-RES ovarian 6.58%
inactive: OVCAR-4 ovarian 43.2% | SK-OV-3 ovarian 53% | T-47D breast 33.1%

O=[N+]([O-])c1ccc(O)c2ncccc12
inactive: RPMI-8226 leukemia 22.1% | OVCAR-8 ovarian 16.9% | OVCAR-5 ovarian 40.1% | OVCAR-4 ovarian 40.8% | SK-OV-3 ovarian 58.7% | IGROV1 ovarian 23.6% | OVCAR-3 ovarian 11.4% | HS 578T breast 47.3% | NCI/ADR-RES ovarian 15.5% | T-47D breast 25.9%

COc1cc(-c2nc3ccc(-c4nnc(SCC(=O)Nc5ccc(C(C)=O)cc5)o4)cc3[nH]2)cc(OC)c1OC
inactive: RPMI-8226 leukemia 108% | OVCAR-8 ovarian 94.9% | OVCAR-5 ovarian 99.9% | OVCAR-4 ovarian 111% | SK-OV-3 ovarian 112% | IGROV1 ovarian 99.3% | OVCAR-3 ovarian 119% | HS 578T breast 103% | NCI/ADR-RES ovarian 107% | T-47D breast 103%

CN(C)c1ccc(-c2c(NC(C)(C)C)nc3c(OCCc4ccccc4)cccn23)cc1
inactive: OVCAR-8 ovarian 18.7% | OVCAR-5 ovarian 21.5% | OVCAR-4 ovarian 31.3% | IGROV1 ovarian 23.3% | OVCAR-3 ovarian 20.2% | HS 578T breast 23.8% | T-47D breast 10.1%
active: RPMI-8226 leukemia -27.5% | SK-OV-3 ovarian 8.93% | NCI/ADR-RES ovarian 4.77%

CN(C)CCCOc1c2ccc(Cl)cc2nc2c1oc1ccc(Cl)cc12
inactive: OVCAR-8 ovarian 26.7% | OVCAR-5 ovarian 21.3% | OVCAR-4 ovarian 50.6% | SK-OV-3 ovarian 41.4% | OVCAR-3 ovarian 45.4% | HS 578T breast 26.3% | T-47D breast 58.7%
active: RPMI-8226 leukemia -20.8% | IGROV1 ovarian 6.89% | NCI/ADR-RES ovarian -20.8%

CCCC(=O)NC(c1ccc2c(c1)OC(F)(F)O2)c1cc(C)c2cccnc2c1O (stereo not given)
active: SK-OV-3 ovarian 9.65%
inactive: RPMI-8226 leukemia 29.1% | OVCAR-8 ovarian 14.3% | OVCAR-5 ovarian 42% | OVCAR-4 ovarian 33.7% | IGROV1 ovarian 12.7% | OVCAR-3 ovarian 24.8% | HS 578T breast 38.5% | NCI/ADR-RES ovarian 18.8% | T-47D breast 23.9%

C/C(=N/NC(N)=S)c1ccc(Nc2nc(SCC(C)C)nc(-c3ccc(F)cc3)c2C#N)cc1
inactive: RPMI-8226 leukemia 34.2% | OVCAR-5 ovarian 29.2% | OVCAR-4 ovarian 26.5% | SK-OV-3 ovarian 28.9% | IGROV1 ovarian 21.2% | T-47D breast 21.6%
active: OVCAR-8 ovarian -3.63% | OVCAR-3 ovarian -19.5% | HS 578T breast 4% | NCI/ADR-RES ovarian -14.6%

CC(C)(C)Nc1nc2c(OCCc3ccccc3)cccn2c1-c1cccc(F)c1
inactive: OVCAR-8 ovarian 10.2% | OVCAR-5 ovarian 14.2% | OVCAR-4 ovarian 19.2% | IGROV1 ovarian 10.1%
active: RPMI-8226 leukemia -22.6% | SK-OV-3 ovarian -17% | OVCAR-3 ovarian -0.703% | HS 578T breast -4.86% | NCI/ADR-RES ovarian 3.69% | T-47D breast 5.21%

N#Cc1nc(-c2ccccc2)oc1N1CC[C@@H](CO)C1
inactive: RPMI-8226 leukemia 99.5% | OVCAR-8 ovarian 100% | OVCAR-5 ovarian 108% | OVCAR-4 ovarian 101% | SK-OV-3 ovarian 116% | IGROV1 ovarian 94.5% | OVCAR-3 ovarian 109% | HS 578T breast 111% | NCI/ADR-RES ovarian 102% | T-47D breast 98.1%

From PubChem BioAssay (NCI)
